# Results from the supplement of paper PMC6555819.
# System: PXR:RXRa (NR concentration 270 nM, RXRa partner concentration 90 nM)
# Test: PBM binding z-score (relative to random genomic background probes); higher = stronger binding; sequences stand for … in GC…GCGATTGACAGCGTAGAATGAAGG
# Outline: (§1)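 Random background probes are the reference for binding z-scores. These scores derive from regression-normalized fluorescence on custom Agilent 4×180K protein-binding microarrays incubated 1 h with ligand-free nuclear receptor dimers. Binding was detected with antibodies against each partner (one per run).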
row,Sequence,PBM binding z-score
1,GATACAGGGTCAAGGCGAGAGTACGCGTATTGAT,3.76
2,CCTCACGGGTCACGAGGTTATAGCACGACGAGCG,4.4
3,ATCTCTAGGTAAAGATAGTTCAGTGATTGCAAAT,1.38
4,TCACCAAGGTGAAGGTCGTTGATCCCTCTGTAGA,1.61
5,GCTGCTGGGTCAACTGATGGTCAGCTAAAGCTCG,1.94
6,TCTTCTAGATCAACAGGAGGTTAAGAAAGATCGA,0.755
7,TCATATAGGTATACAGGTGAAAGTCCGTAAGTTA,0.873
8,CCTGCTAGGTCGATGGTCAGCTAAAGCAGCTCGC,-0.314
9,GCTAGCAGGCAATTTGGGTCACTCAATGACGGGC,0.273
10,CGTCCAAGGTCAGAAAGGTCAGTGAATGCCGAGT,6.06
11,AGAATGACGTTATTAAGATCAGGGAATTGCGGTC,-0.327
12,CCGACTGGGGCATAAGGTTACCTTAAGCCAGCCC,0.197
13,ACTTACGGGTGAACGAGGTTATAGCACGCGTATA,1.75
14,AGAATTAGGTTATTAAGATCAGGGAATTGCGGTC,0.5
15,GATACAGGGTCAAGGACAGAGTACGCGTATTGAT,3.92
16,ATCGAAAGGTCGACGAGGCGAGTATACACCGTTT,2.47
17,TGAATGAGGTTATAGATCAGGGAACGTGGCGTCG,0.894
18,CCTAGCCGGCCAGGGTCACTCAAGCATTTCGCTT,2.84
19,CCTACTGGGCCAACGTCATTGATCAGTCAAAGCA,-0.583
20,GCTAGTTGCTCAGTAAAAGGTCACACACCGGTCG,4.84

row,Sequence,PBM binding z-score
1,TCTTGTAGATCAGCGGGTTAAGAAAGCTGGCCAA,0.359
2,ACTAGCTGGCCAAGTTTGGGTCACTCAAACAAAG,0.38
3,TCTAGTTGGTCAAAGGTCAGACACTCGAAATGCG,4.74
4,ACTAGCAGGCCAAGTTCGGGTCACTCAAACAAAG,2.55
5,CGTCCAAGGTCAATGCTAGTTCAGTGAAAGCATT,5.51
6,CAGTCTAGGTCAGGGCCAGTATAGGAGGAACGTT,0.376
7,TCGAGTAGGTTACCAATGGGGCATTCAACTTTCT,0.506
8,TGAGTGAGGTTAAAGATCAGGGAACGTGGCGTCG,2.13
9,AGAAGGAGGTTACCAAAGATCAGGGAAACGCTTG,1.25
10,GCTAGTAGGCCATTTGGGTCACTCAATGACGGGC,0.202
11,ACAGACAGGTGATGAAGGTCACTCAGGCTATCAT,2.81
12,ACTTACGGGTCAACCAGGTTATAGCACGCGTATA,4.77
13,TCTTGAAGATCAAGCAGGTTAAGAAAGCCTGAGT,0.456
14,TGAATGGGGTTATAAGATCAGGGAACGTTGCAAA,2.25
15,ATATGTAGGTTATCTGGTCATTCAGTTTGCGCAT,1.26
16,ACTAGCAGGCCAAGTTTGAGTCACTCAAACAAAG,-0.433
17,CCTCCTGGGCCATTCAGAGGTCATTGATCATATG,4.87
18,CCTAGCAGGACAATCTGGGTCACTCAAGGCTTGA,0.609
19,TCATATAGGTAATACAGGTGAAAGTAGGCATCTA,0.952
20,CGTCACAGTTCAACTAAGGTAACGTAAAGCACGC,3.88

# System: PXR homodimer (NR concentration 270 nM)
# Test: as above
# Outline: as §1
row,Sequence,PBM binding z-score
1,GATACAGGGTCAAGGCGAGAGTACGCGTATTGAT,0.46
2,CCTCACGGGTCACGAGGTTATAGCACGACGAGCG,0.143
3,ATCTCTAGGTAAAGATAGTTCAGTGATTGCAAAT,0.822
4,TCACCAAGGTGAAGGTCGTTGATCCCTCTGTAGA,0.00737
5,GCTGCTGGGTCAACTGATGGTCAGCTAAAGCTCG,-0.46
6,TCTTCTAGATCAACAGGAGGTTAAGAAAGATCGA,0.113
7,TCATATAGGTATACAGGTGAAAGTCCGTAAGTTA,0.816
8,CCTGCTAGGTCGATGGTCAGCTAAAGCAGCTCGC,-0.494
9,GCTAGCAGGCAATTTGGGTCACTCAATGACGGGC,-0.523
10,CGTCCAAGGTCAGAAAGGTCAGTGAATGCCGAGT,10.7
11,AGAATGACGTTATTAAGATCAGGGAATTGCGGTC,-0.378
12,CCGACTGGGGCATAAGGTTACCTTAAGCCAGCCC,-0.44
13,ACTTACGGGTGAACGAGGTTATAGCACGCGTATA,0.287
14,AGAATTAGGTTATTAAGATCAGGGAATTGCGGTC,0.468
15,GATACAGGGTCAAGGACAGAGTACGCGTATTGAT,0.786
16,ATCGAAAGGTCGACGAGGCGAGTATACACCGTTT,0.0107
17,TGAATGAGGTTATAGATCAGGGAACGTGGCGTCG,0.211
18,CCTAGCCGGCCAGGGTCACTCAAGCATTTCGCTT,-0.583
19,CCTACTGGGCCAACGTCATTGATCAGTCAAAGCA,-0.509
20,GCTAGTTGCTCAGTAAAAGGTCACACACCGGTCG,0.686

row,Sequence,PBM binding z-score
1,TCTTGTAGATCAGCGGGTTAAGAAAGCTGGCCAA,-0.369
2,ACTAGCTGGCCAAGTTTGGGTCACTCAAACAAAG,-0.487
3,TCTAGTTGGTCAAAGGTCAGACACTCGAAATGCG,1.67
4,ACTAGCAGGCCAAGTTCGGGTCACTCAAACAAAG,0.53
5,CGTCCAAGGTCAATGCTAGTTCAGTGAAAGCATT,2.79
6,CAGTCTAGGTCAGGGCCAGTATAGGAGGAACGTT,0.305
7,TCGAGTAGGTTACCAATGGGGCATTCAACTTTCT,-0.241
8,TGAGTGAGGTTAAAGATCAGGGAACGTGGCGTCG,0.027
9,AGAAGGAGGTTACCAAAGATCAGGGAAACGCTTG,0.551
10,GCTAGTAGGCCATTTGGGTCACTCAATGACGGGC,-0.242
11,ACAGACAGGTGATGAAGGTCACTCAGGCTATCAT,2.02
12,ACTTACGGGTCAACCAGGTTATAGCACGCGTATA,1.62
13,TCTTGAAGATCAAGCAGGTTAAGAAAGCCTGAGT,-0.168
14,TGAATGGGGTTATAAGATCAGGGAACGTTGCAAA,1.48
15,ATATGTAGGTTATCTGGTCATTCAGTTTGCGCAT,1.14
16,ACTAGCAGGCCAAGTTTGAGTCACTCAAACAAAG,-0.248
17,CCTCCTGGGCCATTCAGAGGTCATTGATCATATG,2.7
18,CCTAGCAGGACAATCTGGGTCACTCAAGGCTTGA,-0.664
19,TCATATAGGTAATACAGGTGAAAGTAGGCATCTA,0.772
20,CGTCACAGTTCAACTAAGGTAACGTAAAGCACGC,1.47
